Activity calls are given as the source filed them. How the source made its calls: active means hit-call score of the fitted dose curve at least 0.9, where 1 is the maximum; inactive means score below 0.9.
The compounds below were run on Transforming Growth Factor (TGFA), TGFA (gene 7039) (assay: LTEA_HepaRG_TGFA: Life Technologies and Expression Analysis (LTEA) Assay for Transforming Growth Factor (TGFA) using HepaRG (AID 2283532)). Details: mRNA level, 48 h; actives raise or lower the signal.
Outline: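 qRT-PCR read-out of TGFA transcript, normalized to three housekeeping genes, fitted bidirectionally against 0.5% DMSO baseline. Human HepaRG cultures received chemicals for 48 h at eight half-log concentrations, top 100 uM.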

SMILES | outcome | AC50
CCOC(=O)c1ccc(C2CCC(NC[C@H](O)COc3ccc(O)c(NS(C)(=O)=O)c3)CC2)cc1 (some centres not stated) | inactive | 
CCOC(=O)COc1ccc2c(c1)CC(NCC(O)c1cccc(Cl)c1)CC2 (configuration not stated) | inactive | 
CC/C(=C\C(=N/O)C(N)=O)C(C)[N+](=O)[O-] (configuration not stated) | inactive | 
O=C(O)CCN(C1(C(=O)NO)CCCC1)S(=O)(=O)c1ccc(Oc2ccc(F)cc2)cc1 | inactive | 
O=C1CCC(N2C(=O)c3ccccc3C2=O)C(=O)N1 (configuration not stated) | inactive | 
O=C(OC[C@H]1O[C@@H](OC(=O)c2cc(O)c(O)c(OC(=O)c3cc(O)c(O)c(O)c3)c2)[C@H](OC(=O)c2cc(O)c(O)c(OC(=O)c3cc(O)c(O)c(O)c3)c2)[C@@H](OC(=O)c2cc(O)c(O)c(OC(=O)c3cc(O)c(O)c(O)c3)c2)[C@@H]1OC(=O)c1cc(O)c(O)c(OC(=O)c2cc(O)c(O)c(O)c2)c1)c1cc(O)c(O)c(OC(=O)c2cc(O)c(O)c(O)c2)c1 |  | 6.41 µM (active)
CCc1cc(SCc2sc(-c3ccc(C(F)(F)F)cc3)nc2CN2CCN(c3ccc(OC)cc3)CC2)ccc1OCC(=O)O |  | 6.99 µM (active)
